# Measurements published in PubChem BioAssay AID434970 (Sanford-Burnham Center for Chemical Genomics, 2010).
# Among all 11,000 compounds or so, about 310 (2.8%) were called active. Cut-off read from the data, not from the text of the source: active = activity change below about -85%; inactive = the rest. What follows is part of a selection rich in actives, with near analogues and random picks from the rest.
# Test system: intestinal alkaline phosphatase [Mus musculus]
# Experiment: activators of mouse IAP, confirmation, biochemical, luminescence, single concentration (AID 434970)
# Details: purified mouse IAP, CDP-Star luminescence, 30 min, at 10 µM; activation factor: measured here: IAP activation factor, stronger effect = higher value; activity change, negative = activation: stronger effect = lower value
SMILES,activation factor,"activity change, negative = activation"
Cc1cc(Cl)cc(C)c1OCC(=O)O,1.06,-5.8% (inactive)
S=C(NCc1ccc(Cl)cc1Cl)NC1CCCCC1,1.93,-93% (active)
S=C(NCc1ccc(Cl)cc1Cl)Nc1ccccc1,1.41,-41% (inactive)
COc1cccc(NC(=O)N2CCCC2C(=O)NC(C)C)c1 (centres undefined),0.971,2.9% (inactive)
COc1ccc(C2=NO[C@@H]3C(=O)N(c4cccc(C)c4C)C(=O)[C@H]23)cc1OC,0.93,6.95% (inactive)
Cc1ccc(NC(=O)Nc2ccc(F)cc2)cc1Cl,1.51,-50.8% (inactive)
CC(NC(=O)CCSc1nc(-c2ccco2)cc(C(F)(F)F)n1)c1ccccc1 (centres undefined),0.94,6% (inactive)
COc1cc2c(cc1OC)[C@@H](NC(=O)COc1ccccc1)[C@H](OCc1ccccc1)C2,1.07,-6.55% (inactive)
CCN(CC)S(=O)(=O)c1ccc(NC(=O)Cn2c(=O)sc3ccccc32)cc1,1.31,-30.9% (inactive)
Nc1c(C(=O)NCCc2ccccc2)nnn1Cc1ccc(Cl)cc1,1.1,-9.55% (inactive)
O=C(C[C@H]1C[C@H](C(=O)N2CCCCC2)[C@@]2(CCc3ccccc3)c3[nH]c4cc(-c5ccco5)ccc4c3CCN2C1=O)NCc1ccco1,1.16,-16.1% (inactive)
O=C(CC(Nc1ccc(F)cc1)C(=O)O)c1ccccc1 (centres undefined),0.959,4.1% (inactive)
COc1ccc(C(=O)NNC(=S)NC(=O)c2cc(-c3ccccc3)nc3ccccc23)cc1,0.848,15.2% (inactive)
C#CCOCCOCCOCCNc1nc(N2CCN(C(=O)CCCCCCCCCCNC(=O)[C@@H](CCC(=O)O)n3cc(CCCCCN)nn3)CC2)nc(N2CCN(C(=O)CCCCCCCCCCNC(=O)[C@H]([C@@H](C)CC)n3cc(CCCCCN)nn3)CC2)n1,2.75,-176% (active)
CC(=O)Cc1nsc(NC(=O)c2ccc(-c3cccc(C(F)(F)F)c3)o2)n1,0.948,5.2% (inactive)
COc1ccc2[nH]c3c(c2c1)CCN1C(=O)C(CC(=O)NC/C=C(\C)CCC=C(C)C)C[C@H](C(=O)N(C(C)C)C(C)C)[C@@]31C (some centres undefined),2,-100% (active)
CCOC(=O)c1c(C)[nH]c(C(=O)COC(=O)C2CC(=O)N(Cc3ccccc3)C2)c1C (centres undefined),0.964,3.55% (inactive)
Cc1ccc(C(=O)N2CCOCC2)cc1Cl,0.984,1.65% (inactive)
O=C(Nc1ccccc1)Nc1cccc(Cl)c1,2.11,-111% (active)
O=C(Nc1ccc(F)cc1)Nc1cc(OCC(F)(F)F)cc(OCC(F)(F)F)c1,2.11,-111% (active)
CCOC(=O)C1=CN(Cc2cccc(F)c2)S(=O)(=O)NC1c1ccc(Br)cc1F (centres undefined),0.921,7.85% (inactive)

SMILES,activation factor,"activity change, negative = activation"
CCN(CC)S(=O)(=O)c1ccc(NC(=O)CN(c2cccc(F)c2)S(C)(=O)=O)cc1,0.911,8.85% (inactive)
CCOc1ccc(C(=S)N2CCCC2)cc1,0.949,5.1% (inactive)
O=C(NCCc1ccc(Cl)cc1)c1cccnc1,0.957,4.3% (inactive)
C#CCOCCOCCOCCNc1nc(N2CCN(C(=O)CCCCCCCCCCNC(=O)[C@H]([C@@H](C)CC)n3cc(CCCCN=C(N)N)nn3)CC2)nc(N2CCN(C(=O)CCCCCCCCCCNC(=O)[C@@H]([C@H](C)O)n3cc(C)nn3)CC2)n1,14.6,-1360% (active)
COc1ccccc1NC(=O)c1cc(S(=O)(=O)N2CCOCC2)ccc1Cl,0.877,12.2% (inactive)
O=C(c1ccc(S(=O)(=O)N2CCCCC2)cc1)N1CCCc2ccccc21,0.98,2.05% (inactive)
O=C(Nc1ccc(F)cc1)Nc1cccc(Br)c1,1.74,-73.8% (inactive)
CCO/C(C)=C1\N=C(c2ccc(Cl)cc2)OC1=O,1.06,-5.85% (inactive)
CCCCCCN(C(=O)CCCN1C(=O)NC(c2ccc(-c3ccccc3)cc2)C(C(=O)OCc2ccccc2)=C1C)C(C)C(=O)NCCCC (centres undefined),1.42,-41.5% (inactive)
CC(=O)Nc1ccc(SCC(=O)OCC(=O)NC(=O)NCc2ccco2)cc1,0.893,10.7% (inactive)
S=C(NCc1cccnc1)Nc1cc(Cl)cc(Cl)c1,1.38,-38.4% (inactive)
C[C@]12c3[nH]c4ccc(Cl)cc4c3CCN1C(=O)[C@@H](CC(=O)NCc1cccc(C(F)(F)F)c1)C[C@@H]2C(=O)N1CCCCC1,1.26,-26.2% (inactive)
COc1ccc(CN2CC[C@H]3C=CC[C@@H](C(=O)Nc4ccc(Cl)c(C(F)(F)F)c4)[C@H]3C2=O)cc1OC,2.85,-185% (active)
CCOC(=O)c1ccc(NC(=O)NCc2ccccc2OC)cc1,1.8,-79.8% (inactive)
N#Cc1nc(COc2ccc(Cl)cc2)oc1N1CCCCCC1,0.964,3.6% (inactive)
CCOC(=O)c1sc(NC(=O)Nc2ccccc2Cl)cc1C,1.89,-89.1% (inactive)
Cc1cccc(-c2noc(CCC(=O)N3CCN(c4cc(C)ccc4C)CC3)n2)c1,0.938,6.25% (inactive)
COc1ccc(S(=O)(=O)c2ccc(O)cc2)cc1,0.992,0.8% (inactive)
O=C(NCc1ccccc1)NC1CC2CCC(C1)N2Cc1ccco1 (centres undefined),1.08,-7.85% (inactive)
CCOC(=O)C1=C(C)OC(N)=C(C#N)C1c1cc2cc(C)ccc2nc1N1CCCCC1 (centres undefined),1.02,-1.65% (inactive)
COCC(=O)NC1CC2CCCC(C1)N2Cc1ccccc1 (centres undefined),1.08,-8.2% (inactive)
